Experimental data: PubChem BioAssay (Tox21)
Where “and” joins values, the source holds several entries; their conditions need not be identical. Identical values can stand only once. Records with an inconclusive call do not appear. A call without a number means that no potency is given here. More than one record can exist for a structure, and the calls need not agree. Calls of active or inactive are those of the source. Unless noted, calls follow the shape of the dose curve; as a rule, active = well fitted curve in the direction sought with a large enough effect in the repeat runs; inconclusive = weak or mixed curves; inactive = no such curve, though single readings can be large; an effect the other way counts as inactive or inconclusive.

Legend:
[1] = qHTS assay to identify small molecule agonists of the peroxisome proliferator-activated receptor delta (PPARd) signaling pathway - cell viability counter screen (AID 743211); also: nearly all actives have a fitted effect of over 55% in size; also: potency is read from the fitted curve at half-maximal effect
In short: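 Multiplexed format: after the 2 h room-temperature LiveBLAzer B/G FRET step, CellTiter-Glo was added to the same wells. Luminescence after 30 min gave cell viability; compound exposure was 17 h at 37C.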

[2] = biological target: Peroxisome proliferator-activated receptor delta (Homo sapiens) (UniProt Q03181); assay: qHTS assay to identify small molecule agonists of the peroxisome proliferator-activated receptor delta (PPARd) signaling pathway (AID 743212; calls by dose curve;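 also: HEK293H cells with PPARd UAS beta-lactamase reporter GeneBLAzer system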; also: potency is read from the fitted curve at half-maximal effect)
Sequence of Peroxisome proliferator-activated receptor delta (Homo sapiens) (Q03181 whole entry, looked up): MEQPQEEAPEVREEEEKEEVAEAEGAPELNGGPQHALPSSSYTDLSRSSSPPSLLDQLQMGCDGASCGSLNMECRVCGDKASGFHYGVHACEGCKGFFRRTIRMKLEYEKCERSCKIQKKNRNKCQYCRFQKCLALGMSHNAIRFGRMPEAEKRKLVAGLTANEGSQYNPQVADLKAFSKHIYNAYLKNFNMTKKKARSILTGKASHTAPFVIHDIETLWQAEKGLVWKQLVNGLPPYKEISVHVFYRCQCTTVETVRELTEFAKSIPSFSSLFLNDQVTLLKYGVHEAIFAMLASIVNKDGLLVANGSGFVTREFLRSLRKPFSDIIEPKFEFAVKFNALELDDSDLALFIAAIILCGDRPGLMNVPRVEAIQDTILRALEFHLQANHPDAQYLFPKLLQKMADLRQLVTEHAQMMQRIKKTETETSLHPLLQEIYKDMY
In short: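 Beta-lactamase reporter readout: a ratiometric FRET signal from the LiveBLAzer substrate after 2 h at room temperature. Compound exposure at 37 °C in PPARδ-bla HEK293H cells driven by an upstream activator sequence.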

[3] = qHTS assay to identify small molecule antagonists of the peroxisome proliferator-activated receptor delta (PPARd) signaling pathway - cell viability counter screen (AID 743213); also: nearly all actives have a fitted effect of over 50% in size; also: potency is read from the fitted curve at half-maximal effect
In short: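 CellTiter-Glo was added to PPARd-bla HEK293H wells following 17 h compound treatment in the presence of 300 nM L165041. Luminescence was recorded after 30 min at room temperature.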

[4] = biological target: Peroxisome proliferator-activated receptor delta (Homo sapiens) (UniProt Q03181); assay: qHTS assay to identify small molecule antagonists of the peroxisome proliferator-activated receptor delta (PPARd) signaling pathway (AID 743215; active = well fitted inhibition curve with a large enough effect in the signal ratio in the repeat runs, not every such curve was filed as active; the % refers to the signal ratio;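 also: cells stimulated with agonist L165041 at 300 nM final during compound exposure; series mostly up to about 62 µM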)
In short: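 Agonist L165041 (300 nM final) added with compound to PPARd-bla HEK293H UAS-bla reporter cells; 17 h incubation at 37 C. Read-out: LiveBLAzer FRET substrate, 2 h at room temperature, fluorescence intensity.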

[5] = qHTS assay to identify small molecule agonists of the farnesoid-X-receptor (FXR) signaling pathway - cell viability counter screen (AID 743218); also: nearly all actives have a fitted effect of over 45% in size; also: potency is read from the fitted curve at half-maximal effect
In short: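 Viability counter screen in the same wells: CellTiter-Glo luminescence, 30 min room-temperature incubation, measured after the beta-lactamase read. Cells were GeneBLAzer FXR-UAS-bla HEK 293T, compound-treated 16 h at 37C.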

[6] = biological target: Bile acid receptor (Homo sapiens) (UniProt Q96RI1); assay: qHTS assay to identify small molecule agonists of the farnesoid-X-receptor (FXR) signaling pathway (AID 743220; active = well fitted activation curve with a large enough effect in the signal ratio in the repeat runs, not every such curve was filed as active; the % refers to the signal ratio)
Sequence of Bile acid receptor (Homo sapiens) (Q96RI1 whole entry, looked up): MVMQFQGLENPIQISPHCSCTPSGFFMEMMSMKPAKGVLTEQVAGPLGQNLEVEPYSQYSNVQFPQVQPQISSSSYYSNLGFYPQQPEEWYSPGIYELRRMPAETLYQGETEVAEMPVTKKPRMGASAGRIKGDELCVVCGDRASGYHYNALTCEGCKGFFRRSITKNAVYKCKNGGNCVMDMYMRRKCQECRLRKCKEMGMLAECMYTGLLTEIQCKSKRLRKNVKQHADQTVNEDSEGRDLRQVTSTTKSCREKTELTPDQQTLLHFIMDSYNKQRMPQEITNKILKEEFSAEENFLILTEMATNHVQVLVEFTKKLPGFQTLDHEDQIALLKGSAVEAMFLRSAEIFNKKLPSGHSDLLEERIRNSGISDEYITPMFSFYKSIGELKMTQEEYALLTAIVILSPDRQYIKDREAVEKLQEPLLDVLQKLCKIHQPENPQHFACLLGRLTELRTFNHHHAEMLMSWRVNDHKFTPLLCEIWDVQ
In short: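 FXR-UAS-bla HEK 293T cells carrying a UAS-driven beta-lactamase reporter were plated for 5 h at 37C/5% CO2, then exposed to DMSO-dissolved Tox21 10K compounds for 16 h at 37C. A LiveBLAzer B/G FRET substrate was loaded for 2 h at room temperature before fluorescence reading.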

[7] = qHTS assay to identify small molecule antagonists of the farnesoid-X-receptor (FXR) signaling pathway - cell viability counter screen (AID 743221; active = well fitted cell-killing curve with a large enough effect in the repeat runs, not every such curve was filed as active; also: nearly all actives have a fitted effect of over 50% in size; also: potency is read from the fitted curve at half-maximal effect)
In short: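 CellTiter-Glo, 30 min RT, luminescence; same wells as the LiveBLAzer FRET read. Cells: FXR-UAS-bla HEK 293T. Treatment: compound with chenodeoxycholic acid 50 uM final, 16 h at 37 C.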

[8] = biological target: Vitamin D3 receptor (Homo sapiens) (UniProt P11473); assay: qHTS assay to identify small molecule agonists of the vitamin D receptor (VDR) signaling pathway (AID 743222; calls by dose curve)
Sequence of Vitamin D3 receptor (Homo sapiens) (P11473 whole entry, looked up): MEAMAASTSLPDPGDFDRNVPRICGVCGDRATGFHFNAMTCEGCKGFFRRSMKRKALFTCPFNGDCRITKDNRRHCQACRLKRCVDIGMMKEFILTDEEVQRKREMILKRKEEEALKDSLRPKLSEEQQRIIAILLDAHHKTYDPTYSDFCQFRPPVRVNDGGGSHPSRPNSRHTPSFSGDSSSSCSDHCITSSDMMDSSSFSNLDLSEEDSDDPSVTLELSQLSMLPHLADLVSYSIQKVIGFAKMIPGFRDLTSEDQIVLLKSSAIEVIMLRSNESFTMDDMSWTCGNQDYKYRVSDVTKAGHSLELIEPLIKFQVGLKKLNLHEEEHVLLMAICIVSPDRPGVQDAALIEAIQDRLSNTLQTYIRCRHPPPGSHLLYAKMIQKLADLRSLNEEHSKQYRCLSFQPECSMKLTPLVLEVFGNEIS
In short: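 Agonist mode, beta-lactamase reporter: fluorescence from LiveBLAzer B/G FRET substrate (2 h, room temperature) read after 16 h compound treatment at 37 C of VDR-bla cells, which were pre-incubated 4 h after seeding.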

[9] = qHTS assay to identify small molecule antagonists of the vitamin D receptor (VDR) signaling pathway - cell viability counter screen (AID 743225); also: nearly all actives have a fitted effect of over 50% in size; also: potency is read from the fitted curve at half-maximal effect
In short: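 Cytotoxicity toward the VDR-bla HEK 293T line was scored by ATP-based CellTiter-Glo luminescence, read in the wells already used for the beta-lactamase readout after 16 h compound treatment under 3 nM 1-alpha,25-dihydroxyvitamin D3 stimulation.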

[10] = qHTS assay to identify small molecule agonists of the endoplasmic reticulum stress response signaling pathway (AID 1159516; active = well fitted activation curve with a large enough effect in the signal ratio in the repeat runs, not every such curve was filed as active; the % refers to the signal ratio)
In short: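 Ratiometric FRET readout (405 nm excitation; 460 and 530 nm emission) of a beta-lactamase gene driven by the ER stress response element, after 2 hr substrate loading. HeLa ESRE-bla cells were seeded overnight and treated with compounds for only 5 hr at 37 C.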

[11] = qHTS assay to identify small molecule agonists of the endoplasmic reticulum stress response signaling pathway - cell viability counter screen (AID 1159517; calls by dose curve; also: nearly all actives have a fitted effect of over 50% in size; also: potency is read from the fitted curve at half-maximal effect)
In short: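 ESRE-bla HeLa cells (1,500/well) were plated overnight at 37 C and exposed to compounds for 5 hr. After the 2 hr beta-lactamase substrate read, CellTiter-Glo went into the same wells, and luminescence was read after 30 min at room temperature.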

[12] = qHTS assay to identify small molecule antagonists of the retinoid-related orphan receptor gamma (ROR-gamma) signaling pathway - cell viability counter screen (AID 1159520); also: nearly all actives have a fitted effect of over 50% in size; also: potency is read from the fitted curve at half-maximal effect
In short: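 Cytotoxicity was read from cellular ATP (CellTiter-Glo luminescence) after 16 hr at 37 C with 1 uM doxycycline induction. The inducer was added 2 hr after compound transfer to Tet-on ROR gamma CHO cells.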

[13] = biological target: Nuclear receptor ROR-gamma (Homo sapiens) (UniProt P51449); assay: qHTS assay to identify small molecule antagonists of the retinoid-related orphan receptor gamma (ROR-gamma) signaling pathway (AID 1159521; also: nearly all actives have a fitted effect of over 50% in size; also: potency is read from the fitted curve at half-maximal effect)
In short: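 Readout: ONE-Glo luciferase luminescence, 30 min at room temperature. System: Tet-on RORγ CHO, RORE-LUC. Sequence: compound 2 h, doxycycline 1 uM final, 16 h at 37 C.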

[14] = qHTS assay to identify small molecule agonists of the AP-1 signaling pathway - cell viability counter screen (AID 1159525; calls by dose curve; also: nearly all actives have a fitted effect of over 55% in size; also: potency is read from the fitted curve at half-maximal effect)
In short: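 Intracellular ATP by Cell Titer Glo luminescence (30 min, RT) in the same ME-180 AP-1-bla wells after the 5 h compound exposure at 37 °C. Normalised to tetra n-octyl ammonium bromide and DMSO controls.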

[15] = qHTS assay to identify small molecule agonists of the AP-1 signaling pathway (AID 1159526; calls by dose curve; also: potency is read from the fitted curve at half-maximal effect)
[16] = biological target: Retinoic acid receptor RXR-alpha (Homo sapiens) (UniProt P19793); assay: qHTS assay to identify small molecule agonists of the RXR signaling pathway (AID 1159527; calls by dose curve; also: nearly all actives have a fitted effect of over 35% in size)
Sequence of Retinoic acid receptor RXR-alpha (Homo sapiens) (P19793 whole entry, looked up): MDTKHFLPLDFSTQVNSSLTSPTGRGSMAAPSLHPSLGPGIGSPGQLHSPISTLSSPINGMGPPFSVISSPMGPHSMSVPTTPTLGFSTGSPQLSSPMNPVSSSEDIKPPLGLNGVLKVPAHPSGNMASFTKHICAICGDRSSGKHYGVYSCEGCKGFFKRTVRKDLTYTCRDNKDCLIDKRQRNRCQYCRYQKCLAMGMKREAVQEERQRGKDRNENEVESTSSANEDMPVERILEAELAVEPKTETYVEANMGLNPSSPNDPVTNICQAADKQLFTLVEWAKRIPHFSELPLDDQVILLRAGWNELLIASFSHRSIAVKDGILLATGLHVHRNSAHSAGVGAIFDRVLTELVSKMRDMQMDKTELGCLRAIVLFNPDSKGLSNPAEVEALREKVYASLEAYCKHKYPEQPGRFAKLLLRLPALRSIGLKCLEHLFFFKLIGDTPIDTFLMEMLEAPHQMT
In short: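 Reporter activation is measured as beta-lactamase activity via FRET substrate cleavage (emission 460/530 nm) in HEK 293T cells expressing an RXR-alpha-driven bla construct, following 16 hr compound exposure at 37 C.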

[17] = qHTS assay to identify small molecule agonists of the vitamin D receptor (VDR) signaling pathway - cell viability counter screen (AID 743224); also: nearly all actives have a fitted effect of over 50% in size; also: potency is read from the fitted curve at half-maximal effect
In short: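 Counter screen run in the same wells as the VDR-bla reporter assay: CellTiter-Glo luminescence, 30 min at room temperature, after 16 h compound treatment at 37C of cells pre-plated for 4 h.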

[18] = qHTS assay to identify small molecule agonists of the NFkB signaling pathway - cell viability counter screen (AID 1159515; calls by dose curve; also: nearly all actives have a fitted effect of over 55% in size; also: potency is read from the fitted curve at half-maximal effect)
In short: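 Read by CellTiter-Glo luminescence (30 min, room temperature) in the wells also used for the beta-lactamase FRET read. ME-180 NFkB-bla cells at 2,000 per well were plated overnight, then exposed to compound for 5 hr at 37 C.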

[19] = biological target: Vitamin D3 receptor (Homo sapiens) (UniProt P11473); assay: qHTS assay to identify small molecule antagonists of the vitamin D receptor (VDR) signaling pathway (AID 743223; active = well fitted inhibition curve with a large enough effect in the signal ratio in the repeat runs, not every such curve was filed as active; the % refers to the signal ratio)
In short: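 After VDR-bla cells are plated and left 4 h at 37C, DMSO-dissolved compounds and 3 nM (final) calcitriol agonist are added. Incubation continues 16 h at 37C; FRET beta-lactamase substrate then develops 2 h at room temperature.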

| Structure (SMILES) | Potency [1] | Potency [2] | Potency [3] | Potency [4] | Potency [5] | Potency [6] | Potency [7] | Potency [8] | Potency [9] | outcome [10] | Potency [11] | Potency [12] | Potency [13] | Potency [14] | Potency [15] | Potency [16] | Potency [17] | Potency [18] | Potency [19] |
| --- | --- | --- | --- | --- | --- | --- | --- | --- | --- | --- | --- | --- | --- | --- | --- | --- | --- | --- | --- |
| CNC1(C)C2CCC(C2)C1(C)C (configuration not stated) | inactive | inactive | inactive | inactive | inactive | inactive | inactive | inactive | inactive | inactive | inactive | inactive | inactive | inactive | inactive | inactive |  |  |  |
| NC(=Nc1ccccc1)Nc1ccccc1 | inactive | inactive |  | inactive | inactive |  | inactive |  | inactive |  | inactive | inactive | inactive | inactive |  |  | inactive | inactive |  |
| CCCCCCCCCCCCCC[P+](CCCC)(CCCC)CCCC | 6.88 µM (active) and 8.71 µM (active) |  | 7.72 µM (active) and 11 µM (active) |  | 19.4 µM (active) and 24.5 µM (active) |  | 21.8 µM (active) and 21.9 µM (active) |  | 6.88 µM (active) and 7.76 µM (active) |  | 13.7 µM (active) and 15.5 µM (active) | 13.6 µM (active) and 10.9 µM (active) | 3.05 µM (active) and 4.86 µM (active) | 17.3 µM (active) and 21.9 µM (active) |  |  | 6.88 µM (active) and 7.76 µM (active) | 34.5 µM (active) and 21.9 µM (active) |  |
| Cc1cc(Cc2cc(C)cc(C(C)(C)C)c2O)c(O)c(C(C)(C)C)c1 | 17.5 µM (active) and 15.5 µM (active) | inactive | 13.9 µM (active) and 15.5 µM (active) |  | 21.9 µM (active) | inactive | inactive | inactive | 19.6 µM (active) and 19.5 µM (active) |  | 17.5 µM (active) and 21.9 µM (active) | 21.8 µM (active) and 30.6 µM (active) | 19.4 µM (active) and 27.3 µM (active) | 11 µM (active) and 13.8 µM (active) |  |  |  | 11 µM (active) and 17.4 µM (active) |  |
| CCCCCCC(O)CCCCCCCCCCC(=O)O (configuration not stated) | 19.6 µM (active) and 19.5 µM (active) | 21.9 µM (active) |  | inactive | inactive |  |  |  |  |  | inactive | inactive |  | inactive |  | inactive | 19.6 µM (active) and 11 µM (active) | inactive |  |
| c1ccc2c(c1)-c1cccc3c1c-2cc1ccccc13 | inactive |  |  | inactive | inactive |  | inactive |  | inactive |  | inactive | 53.2 µM (active) |  |  | 17 µM (active) and 38.9 µM (active) |  | inactive | inactive |  |
| CC(COc1ccccc1)N(CCCl)Cc1ccccc1 (configuration not stated) | inactive | inactive | inactive | inactive | 49 µM (active) and inactive |  | inactive | inactive | inactive |  | inactive | 49.1 µM (active) and 54.5 µM (active) and 29.8 µM (active) |  | inactive |  | inactive | inactive | inactive | inactive |
